Compound activity: PubChem, National Center for Advancing Translational Sciences (NCATS)
Sfp inh: qHTS Assay for Inhibitors of Bacillus subtilis Sfp phosphopantetheinyl transferase (PPTase); Biochemical Sfp PPTase activity, qHTS; Potency, µM, for inactives: largest response in the series, negative = inhibition, usual class: inhibitors; hit rate 3.5% among 310,000;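 also: the enzyme is Sfp with the accession as filed and its product quenches rhodamine fluorescence; 0% = enzyme reaction without inhibitor and -100% = no enzyme wells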
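Compounds were incubated with enzyme (final 15 nM) for 15 min at room temperature before substrate addition started the reaction. Fluorescence at 525 nm excitation, 598 nm emission was recorded immediately and after 30 minutes.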
IDH1 R132H inh: qHTS for Inhibitors of mutant isocitrate dehydrogenase 1 (IDH1): qHTS | AID 602179, 2012 | Isocitrate dehydrogenase [NADP] cytoplasmic (Homo sapiens), O75874 | Potency, µM (highest dose often 76.6 µM), inactives show at the highest dose activity change, negative = inhibition, actives largely listed as inhibitors | IDH1-R132H enzyme, NADPH consumption, diaphorase/resazurin fluorescence | hit rate 0.093% among 390,000; also: nearly all actives have a fitted effect of over 65% in size
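IDH1-R132H (0.5 ug/mL dispensed) in pH 7.5 Tris buffer was preincubated 30 min with compound, then given a substrate mix of 0.016 mM NADPH and 2 mM alpha-KG for 80 min at room temperature; remaining NADPH was read by diaphorase/resazurin fluorescence.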
VDR inh: Inhibitors of the vitamin D receptor (VDR): qHTS | Vitamin D3 receptor (Homo sapiens), P11473 | VDR-SRC2-3 peptide fluorescence polarization, 2 h | Potency, µM, for the others: max response, negative = inhibition, actives largely listed as inhibitors | hit rate 0.93% among 400,000 | AID 504847, 2011
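Fluorescence polarization assay of small-molecule disruption of VDR binding to coregulator peptide SRC2-3. Compounds and controls pin-transferred, then read after 2 h incubation at ambient room temperature.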
rTrxR1 inhibitor: qHTS Assay for Inhibitors of Mammalian Selenoprotein Thioredoxin Reductase 1 (TrxR1): qHTS; Thioredoxin reductase 1, cytoplasmic (Rattus norvegicus), O89049; recombinant rTrxR1, NADPH fluorescence consumption, selenite substrate; Potency, µM (doses to about 114 µM), for the others: at the top dose activity change, negative = inhibition, hits mostly inhibitors; hit rate 1% among 390,000; also: nearly all actives have a fitted effect of over 65% in size
Target sequence (O89049 whole entry, looked up): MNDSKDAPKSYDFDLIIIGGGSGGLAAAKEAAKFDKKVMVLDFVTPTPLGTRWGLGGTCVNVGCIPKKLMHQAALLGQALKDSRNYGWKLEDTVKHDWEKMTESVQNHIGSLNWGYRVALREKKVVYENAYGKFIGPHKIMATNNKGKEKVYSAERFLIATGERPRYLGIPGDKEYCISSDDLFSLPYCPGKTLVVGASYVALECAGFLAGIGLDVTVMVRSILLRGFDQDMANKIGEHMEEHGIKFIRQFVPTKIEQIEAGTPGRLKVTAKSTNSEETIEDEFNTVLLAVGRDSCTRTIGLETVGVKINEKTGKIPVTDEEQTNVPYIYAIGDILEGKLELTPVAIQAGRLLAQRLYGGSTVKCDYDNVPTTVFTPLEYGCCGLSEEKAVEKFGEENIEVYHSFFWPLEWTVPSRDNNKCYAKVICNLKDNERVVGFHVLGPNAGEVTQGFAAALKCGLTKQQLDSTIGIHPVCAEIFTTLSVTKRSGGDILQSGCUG
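Rat TrxR1 (90 nM in the dispensed reagent) was pre-reduced with 400 uM NADPH for 5 min at room temperature, then incubated with compound for 15 min. After 400 uM selenite was added, NADPH fluorescence (Ex 340/Em 450 nm) was followed for 8 min.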
PLK1 PBD inh: qHTS for Inhibitors of PLK1-PDB (polo-like kinase 1 - polo-box domain): Primary Screen; Potency, µM, for the others: max response, negative = inhibition, most hits filed as inhibitors; hit rate 2.8% among 360,000; Plk1 PBD binding of FITC phosphopeptide, fluorescence polarization; Serine/threonine-protein kinase PLK1 (Homo sapiens), P53350; also: series mostly up to about 57 µM; nearly all actives have a fitted effect of over 65% in size
TrxR1 substrate: qHTS Assay for Substrates of Mammalian Selenoprotein Thioredoxin Reductase 1 (TrxR1): qHTS | Thioredoxin reductase 1, cytoplasmic (Rattus norvegicus), O89049 | purified TrxR1 substrate turnover, NADPH consumption readout | Potency, µM (titrated, usually from 114 µM), for inactives: at the highest dose activity change, negative = substrate turnover | hit rate 0.01% among 390,000; also: nearly all actives have a fitted effect of over 50% in size
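Rat TrxR1, dispensed at 90 nM, was prereduced with 400 uM NADPH (final) for 5 min at ~22 deg C, then incubated with compound 15 min before 400 uM selenite. A first-read NADPH fluorescence drop versus no-compound background flagged substrates.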
The depositor's hits bear a star; ? = inconclusive; / = not tested or not shown; [ ] = remark or other dose. Compounds with a hit are over-represented: about 5.2% of the library has one in this group of screens. Calls follow the shape of the dose curve; as a rule, active = well fitted curve in the direction sought with a large enough effect; inconclusive = small, poorly fitted or top-dose-only effect, or another doubt; inactive = no such curve, though single readings can be large; an effect the other way counts as inactive or inconclusive. Unless noted, % is scaled to controls: 0 for no effect and ±100 for the full control effect; potency is read from the fitted curve at half-maximal effect.

SMILES | Sfp inh | IDH1 R132H inh | VDR inh | rTrxR1 inhibitor | PLK1 PBD inh | TrxR1 substrate
O=C(NCc1ccccc1C(F)(F)F)c1cccc2c1C(=O)c1ccc(N3CCC(N4CCCCC4)CC3)cc1S2(=O)=O | / | -6% | / | / | 7% | /
COc1ccc(CCNC(=O)c2cc([C@@H](NC(=O)OC(C)(C)C)C(C)C)sc2N)cc1OC | / | / | / | / | -2% | /
COc1cc2nc(CN(C)CC(=O)Nc3ccc(N4CCOCC4)cc3)[nH]c(=O)c2cc1OC | 3.5µM* | 8% | -14% | 14%[57.1 µM] | ? | -4%[57.1 µM]
Cc1cccc(C(=O)Nc2ccc(C(=O)N/N=C/c3ccco3)cc2)c1 | / | -10% | -25% | ? | 21µM* | -6%
COc1ccc(NS(=O)(=O)c2cc(C(=O)N(C)CCc3ccccn3)ccc2Cl)cc1 | / | 11% | -6% | 6% | -1% | 5%
COc1cc2c(C#N)c(N3CCN(C)CC3)nc(N)c2c(N)n1 | 8% | / | / | / | / | /
CCOC(=O)C(NC(=O)c1ccccc1Cl)(Nc1sc2c(c1C(N)=O)CCC2)C(F)(F)F (stereo not drawn) | ? | -7% | -6% | ? | ? | 3%
Cc1ccc(C)c(NNC(=O)C(=O)NNc2cc(C)ccc2C)c1 | 15% | 7% | 4% | 4%[57.1 µM] | 1% | -4%[57.1 µM]
COc1cccc(NC(=O)CN(C2=NC3CS(=O)(=O)CC3S2)c2cccc(C)c2)c1 (stereo not drawn) | 10% | -2% | -22% | 7%[57.1 µM] | -5% | 2%[57.1 µM]
CC(=O)O/N=C/c1c(N2CCOCC2)n(C)c2ccccc12 | 10% | 9% | -11% | 2% | -11% | -5%
NC(=O)C1CCN(C(=O)CC2(CC(=O)O)CCCC2)CC1 | -3% | 9% | -7% | 21% | -7% | 4%
O=C(O)C1Nc2c(Cl)cc(Cl)cc2C2C=CCC12 (stereo not drawn) | ? | 4% | ? | 20µM* | 7.5µM* | 4%
O=C(CSc1nnnn1-c1ccccc1)Nc1ccc(N2CCOCC2)cc1 | 0% | 3% | -23% | 9%[57.1 µM] | -6% | 0%[57.1 µM]
CC(C)SCC(=O)Nc1ncc2c(n1)-c1ccccc1CC2 | -2% | 20% | 7% | 21%[57.1 µM] | 19µM* | 37%
COCCNc1ncnc2ccc(-c3ccccc3OC)cc12 | 10% | / | -7% | / | / | /
CC1CN(c2ccc(Cl)cc2[N+](=O)[O-])CCN1S(C)(=O)=O (stereo not drawn) | 7% | 0% | -5% | 9%[57.1 µM] | 30µM* | -4%[57.1 µM]
O=C(Cc1ccccc1)NC(NNc1ccccc1)(C(F)(F)F)C(F)(F)F | 9% | 0% | ? | 0% | 27µM* | -6%
N#C/C(=C/c1ccc(N2CCCCCC2)o1)c1ccc(F)cc1 | / | -8% | ? | 5µM* | ? | 11%[57.1 µM]
CCCCCCCCCCCCCCCC(N)=O | 10% | / | -1% | / | / | /
O=C1/C(=C/c2ccc(F)cc2)SC(=S)N1Nc1ncc(C(F)(F)F)cc1Cl | 50µM* | -5% | ? | -12% | -28% | -3%
COc1ccc(S(=O)(=O)NNc2nc(C)cc(C)n2)cc1[N+](=O)[O-] | 50µM* | -10% | -17% | 5% | -12% | 0%
COc1ccc(CCNC(=O)Cc2c(C)c3cc(OC)c(OC)cc3oc2=O)cc1 | / | -5% | -9% | 20% | / | 98%
COc1ccc(CNC(=O)C2CCN(S(=O)(=O)c3cccc(-c4noc(C)n4)c3)CC2)cc1 | / | -10% | 5% | 21%[57.1 µM] | / | 4%[57.1 µM]
